This is an account of results in PubChem BioAssay.

The source made the active and inactive calls. No stated cut-off is given here; in the data, active means inhibition above about 36%; inactive means the rest.

The assay deals with transactivating tegument protein VP16 (Human herpesvirus 1). Briefly: compounds suppressing VP16-driven luciferase signal – cell-based, luminescence, single concentration, counter-screen for SRC2 inhibitor project (AID 652007). The following applies: cell-based VP16 transactivation luciferase reporter, at 8.9 µM, stronger effect = higher value. (In general: A counterscreen serves to expose hits that act by an unwanted route or on another target.)
As for `S=c1[nH]nc(C2CCCCC2)n1/N=C/c1ccncc1`, the inhibition was 10.3% (inactive).

With `Cc1ccc2nc(-c3ccccc3)cn2c1`, the inhibition is 19.2% (inactive).

Take `CN1CCN(c2ccc(NC(=O)N3CCc4ccccc43)cc2)CC1`: the inhibition is -18.3% (inactive).

On to `O=C1CCCCC1Sc1nnc(-c2ccc3c(c2)OCO3)o1` (stereo not drawn), for which the inhibition is 34% (inactive).

Turning to `Brc1cccc(CSc2nnc(-c3ccncc3)o2)c1`, the inhibition is 0.08% (inactive).

Consider `S=C(c1ccc(-c2ccccc2)cc1)N1CCOCC1`, for which the inhibition was 10.2% (inactive).

In the case of `COc1cccc(Nc2ncnc3ccc(Br)cc23)c1`, the inhibition was -7.29% (inactive).

Regarding `COCCn1c(C)cc(C2=NNC(=NC3CC3)SC2)c1C`, the inhibition is 90.8% (active).

In the case of `Cc1ccc(C(=O)Nc2cnc3ccccc3c2)cc1`, the inhibition is 50.7% (active).

Consider `CCN(c1ccc(OC)cc1)c1ncnc2nc[nH]c12`, for which the inhibition is -3.42% (inactive).

With `OCCN1CCN(c2ncnc3ccc(Br)cc23)CC1`, the inhibition is 2.48% (inactive).

As for `O=C(O)C1CC=CCC1C(=O)Nc1ccc2c(c1)OCCO2` (stereo not drawn), the inhibition was -13.1% (inactive).

In the case of `CCCN1C=CC(=C2C(=O)c3ccccc3C2=O)C=C1`, the inhibition is 80.3% (active).

On to `Nc1ncnc(N2CCc3ccccc32)c1[N+](=O)[O-]`, for which the inhibition was 9.34% (inactive).

In the case of `CCN(CC)c1ccc(/C=N/NC(=O)c2nnn(-c3nonc3N)c2C(C)C)c(O)c1`, the inhibition is -10.2% (inactive).

Turning to `COCCNc1nc(Oc2cncc(Cl)c2)c2sccc2n1`, the inhibition was 16.6% (inactive).

On to `Cc1cc(Sc2nnc(/N=C/N(C)C)s2)c2ccccc2n1`, for which the inhibition was -8.53% (inactive).

In the case of `CN(Cc1nccs1)C(=O)c1cc(COc2cccc3cnccc23)on1`, the inhibition is 16.6% (inactive).

As a reminder, the inhibition is the change of the read-out against control, counted positive when it falls.
